# PubChem BioAssay AID652283 (National Center for Advancing Translational Sciences (NCATS), 2013)
# Inconclusive results are not listed. Active and inactive are the calls of the source. Calls follow the shape of the dose curve; as a rule, active = well fitted inhibition curve with a large enough effect; inconclusive = small, poorly fitted or top-dose-only effect; inactive = no such curve, though single readings can be large or run the other way.
# Assay: qHTS Assay for Lipid Storage Modulators: COS7 Assay against Probe and Analogs
# Conditions: COS7 lipid droplet area, BODIPY imaging, 18 h; cells loaded with 400 µM oleic acid
# Description: Storing lipids as a reservoir for energy or the anabolism of elementary metabolites is a common feature of probably all cells and is conserved from bacteria to humans. The universal cellular lipid storage organelle is the so-called lipid storage droplet (LD). Although ubiquitous, LDs share a simple structure composed of a hydrophobic core that harbors the storage lipids, which is shielded by a droplet-specific phospholipid monolayer to which proteins are attached. The current model of LD biogenesis involves an incorporation of the lipid core into the membrane leaflets of the endoplasmic reticulum (ER) followed by a subsequent budding-like maturation of a LD, which ultimately pinches off. Once released, LD volume can increase by localized lipogenesis or fusion of existing droplets. Storage lipids are re-mobilized enzymatically by lipase activity. Lipase regulation in the adipocyte is heavily studied and involves multiple components including catecholamine signaling, the LD-associated proteins Perilipin and comparative gene identification-58 (CGI-58) and at least two lipases named hormone sensitive lipase (HSL) and adipocyte triglyceride lipase (ATGL). LD regulation outside of the adipocyte is poorly understood and only few components are known. However, there is an urgent need to learn more about ectopic fat depots as mislocalized storage of lipids, for example in the liver or muscle, is an eminent health problem associated with insulin resistance or the metabolic syndrome. We developed a laser-scanning cytometer assay to enable 1,536-well screening and combined the results of the small molecules screen with an RNAi database based on lipid storage. In this assay we tested analogs of the probe against a mammalian cell line (COS7), to see if these small molecules could disrupt lipid storage. NIH Molecular Libraries Probe Production Centers Network [MLPCN] NIH Chemical Genomics Center [NCGC] MLPCN Grant: MH085686 Assay Submitter (PI): Mathias Beller, Max-Planck-Institut fur Biophysikalische Chemie
# COS7 cells were obtained from ATCC (CRL-1651), 5500 cells/well were dispensed into Corning 96 well imaging plate (catalog # 3340), and cultured in 100 uL of 1:1 DMEM medium (PAA) contain 10% fetal bovine serum (FBS) for 24 hours at 37 degrees C, 95% humidity, and 5% CO2. The medium was exchanged for compound treatment. Compound treatment occurred in 150 microL serum reduced medium (5% FBS) and 0.2% DMSO in presence of 400 microM oleic acid for 17-18 h. Cells were then fixed (3.7 % formaldehyde in PBS, 5 min), permeabilized (0.1% Triton X100, 5 min) and washed three times with PBS. Lipid droplets (1:2000 BODIPY 493/503) and nuclei (1:1000 Hoechst 33342) were stained for 1h. Imaging was performed in a Zeiss Axiovert automatic microscope. Number of lipid droplet accumulated in […] cells were analyzed using visual examination of the microscopic images and additional quantification by image segmentation using Cell Profiler.
SMILES,Potency,max response
CCOC(=O)C1CCN(C(=O)C(C)(C)NC(=O)Nc2ccc(Cl)cc2Cl)CC1,6.62 µM (active),–
COc1cc(C)c(Sc2cnc(NC(=O)c3ccc(CNC(C)C(C)(C)C)cc3)s2)cc1C(=O)N1CCN(C(C)=O)CC1 (stereo not given),–,-8.98% (inactive)
CCOc1ccc(CCNC(=O)c2cc3ccccc3n2Cc2cc(C)cc(C)n2)cc1OCC,1.48 µM (active),–
CCOc1ccc(CCNC(=O)c2cc3sccc3n2Cc2ccccc2)c(F)c1OCC,16.6 µM (active),–
O=C(NC1CCCc2c1cnn2-c1ccc(F)cc1F)c1ccc(C2(C(F)(F)F)N=N2)cc1 (stereo not given),–,3.15% (inactive)
CCOC(=O)C1CCN(C(=O)C(C)(C)NC(=O)Nc2cccc(-c3csc(C)n3)c2)CC1,–,3.3% (inactive)
CCOC(=O)C1CCN(C(=O)C(C)(C)NC(=O)Nc2ccc(CN3CCOCC3)cc2)CC1,–,-3.75% (inactive)
O=C(NC1CCCc2c1cnn2-c1ccc(F)cc1F)C1CC1 (stereo not given),–,3.35% (inactive)
CCn1c(C(=O)NCCc2ccc(OC)cc2)cc2sccc21,–,14.9% (inactive)
CCOC(=O)C1CCN(C(=O)C(C)(C)NC(=O)Nc2ccc([N+](=O)[O-])cc2)CC1,–,8.04% (inactive)
O=C(O)c1cccc(-c2noc(-c3ccccc3F)n2)c1,–,-6.12% (inactive)
CC(C)(C)OC(=O)N1CCCCC1C(=O)NC1CCCc2c1cnn2-c1ccc(F)cc1F (stereo not given),–,7.96% (inactive)
CCOC(=O)C1CCN(C(=O)C(C)(C)NC(=O)Nc2ccc(F)c(F)c2)CC1,–,-20.8% (inactive)
O=C(Nc1cccc2nn(-c3ccc(F)cc3)cc12)c1ccccn1,–,9.12% (inactive)
CCOC(=O)C1CCN(C(=O)C(C)(C)NC(=O)Nc2ccc(-c3ccccc3)cc2)CC1,10.5 µM (active),–
O=C(NC1CCCc2c1cnn2-c1ccc(F)cc1F)C1CCCCN1 (stereo not given),–,-10.9% (inactive)
CCOc1ccc(CCNC(=O)c2cc3ccccc3o2)cc1OCC,29.6 µM (active),–
CCOC(=O)C1CCN(C(=O)C2(NC(=O)Nc3ccccc3Cl)CCCCC2)CC1,–,-103% (inactive)
O=C(NC1CCCc2c1cnn2-c1ccc(F)cc1F)c1ccccc1 (stereo not given),14.8 µM (active),–
CCOc1ccc(CCNC(=O)c2cnon2)cc1OCC,–,8.92% (inactive)

SMILES,Potency,max response
CCOc1ccc(CCNC(=O)c2cc3sccc3n2Cc2ccc(-n3cncn3)cc2)cc1OCC,5.9 µM (active),–
O=C(NCCc1ccc(O)c(O)c1)c1cc2sccc2n1Cc1ccccc1,–,20.9% (inactive)
CC(C)(NC(=O)Nc1ccccc1Cl)C(=O)N1CCC(C(=O)O)CC1,–,21.7% (inactive)
CCOC(=O)C1CCN(C(=O)C(C)(C)NC(=O)Nc2ccccc2Cl)CC1,13.2 µM (active),–
O=C(c1cc2sccc2n1Cc1ccccc1)N(CCc1ccc(O)c(O)c1)Cc1ccccc1,–,10.7% (inactive)
CCOC(=O)C1CCN(C(=O)C(C)(C)NC(=O)Nc2ccc(N)cc2)CC1,–,-5.67% (inactive)
CCOC(=O)C1CCN(C(=O)C2(NC(=O)Nc3ccccc3Cl)CC2)CC1,–,-17.2% (inactive)
O=C(NCCc1ccc2c(c1)OCO2)c1cc2sccc2n1Cc1ccccc1,–,19.6% (inactive)
CCOC(=O)C1CCN(C(=O)C(C)(C)NC(=O)Nc2cccc(OC)c2)CC1,16.6 µM (active),–
CCOc1ccc(CCNC(=O)Cc2ccccc2)cc1OCC,–,-10.6% (inactive)
CCOc1ccc(CCNC(=O)c2cc3sccc3n2CC=C(C)C)cc1OCC,2.35 µM (active),–
CCOc1ccc(CCNC(=O)C2COc3ccccc3O2)cc1OCC (stereo not given),18.7 µM (active),–
CCOc1ccc(CCNC(=O)c2cc3sccc3n2Cc2ccncc2)cc1OCC,2.96 µM (active),–
CCOC(=O)C1CCN(C(=O)C(C)(C)NC(=O)Nc2ccc(C#N)cc2)CC1,–,-15.2% (inactive)
CCOc1ccc(C(C)CNC(=O)c2cc3sccc3n2Cc2ccccc2)cc1OCC (stereo not given),11.8 µM (active),–
CCOc1ccc(CCN(C)C(=O)c2cc3sccc3n2Cc2ccccc2)cc1OCC,11.8 µM (active),–
CCOc1ccc(CCNC(=O)c2cc3sccc3[nH]2)cc1OCC,–,-4.32% (inactive)
CC(C)(C)OC(=O)NC1CCCc2c1cnn2-c1ccc(F)cc1F (stereo not given),–,3.11% (inactive)
O=C(NC1CCCc2c1cnn2CCO)c1ccccn1 (stereo not given),–,14.9% (inactive)
O=C(NCCc1ccc2c(c1)OCO2)c1cc2sccc2[nH]1,–,5.04% (inactive)
